Pf growth 48h – P. falciparum growth inhibition at 48 hours (one generation) | 310,000 compounds, 5.9% hits | Potency, µM (top dose mostly 28.7 µM), inactives show top-dose activity change, negative = inhibition, usual class: inhibitors | P. falciparum luciferase growth in erythrocytes, 48 h; also: potency is read from the fitted curve at half-maximal effect; % is scaled to controls: 0 for no effect and ±100 for the full control effect
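Cell-based growth assay: transgenic P. falciparum expressing firefly luciferase, cultured in red cells within RPMI 1640 containing 0.5% w/v Albumax, 24 mM bicarbonate and gentamycin. A drop in luciferase activity indicates inhibition.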
Cycloheximide cs – affects cycloheximide protein synthesis inhibition readout, counter-screen; 300,000 compounds, 12% hits; AID 2314; cell reporter, cycloheximide protein synthesis inhibition counterscreen; max response, %; in the data active = max response mostly above about 13%, no sharp cut-off; inactive = mostly below about 14%; also: read at 38.3 µM for the half of the compounds with a filed dose; 0% is about no effect
NS1 inh – blocks influenza NS1 protein function. Potency, µM (series often up to 46.1 µM), for the others: at the highest dose activity, positive = more growth. 270,000 compounds, 0.4% hits. AID 2326; calls by dose curve; also: potency is read from the fitted curve at half-maximal effect; actives are rising curves; nearly all actives have a fitted effect of over 50% in size
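Recovery from NS1-induced slow growth read by OD600 in budding yeast switched to galactose assay medium (pH 6.0, -URA) at 1:100 dilution. Compound 23 nl per well; the matching strain lacking NS1 serves as control.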
Sm TGR inh – S. mansoni TGR enzyme inhibition. Q962Y6. purified TGR, DTNB reduction, TNB absorbance 405 nm. Potency, µM (titrated, usually from 114 µM), without a hit: top-dose activity change, negative = inhibition, most hits filed as inhibitors. 360,000 compounds, 3% hits. AID 485364; also: potency is read from the fitted curve at half-maximal effect; % is scaled to controls: 0 for no effect and ±100 for the full control effect; nearly all actives have a fitted effect of over 60% in size
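TGR 20 nM + NADPH 100 uM (dispensed conc.), cpd preinc 15 min RT; start with NADPH (500 uM addition) then DTNB (15 mM addition). Kinetic TNB absorbance, 405 nm filter. Four-parameter Hill fit across titration.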
Shiga toxin inh – inhibitors of Shiga toxin in Vero cells | inhibition, % at 38.7 µM | Vero cells, Shiga toxin protein synthesis inhibition reporter | 290,000 compounds, 9.2% hits | AID 2315; in the data active = inhibition mostly above about 28%, no sharp cut-off; inactive = mostly below about 43%; also: 0% is about no effect
Pf growth 96h – P. falciparum growth inhibition at 96 hours | AID 504834 | 320,000 compounds, 6.9% hits | Potency, µM (top dose mostly 28.7 µM), for inactives: top-dose activity change, negative = inhibition, usual class: inhibitors | P. falciparum luciferase reporter growth, 96 h; also: potency is read from the fitted curve at half-maximal effect; % is scaled to controls: 0 for no effect and ±100 for the full control effect
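Parasite growth measured via integrated firefly luciferase reporter in P. falciparum. Infected erythrocytes at 2% hematocrit, 0.05% parasitemia final were treated 96 hours at 37 C under 5% CO2, and luminescence was read.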
An asterisk follows results filed as active; [ ] = remark or other dose. Shown are actives, neighbours in structure and some others; about 21% of the full set was active somewhere. Unless noted, calls follow the shape of the dose curve; as a rule, active = well fitted curve in the direction sought with a large enough effect; inconclusive = small, poorly fitted or top-dose-only effect, or another doubt; inactive = no such curve, though single readings can be large; an effect the other way counts as inactive or inconclusive.

Results for CC(C)C[C@H](NC(=O)c1nc[nH]c1C(=O)NCCCCCNC(=O)OC(C)(C)C)C(=O)OCc1ccccc1 ?
Pf growth 48h: inconclusive; Cycloheximide cs: 7; NS1 inh: 25%; Sm TGR inh: -15%; Shiga toxin inh: -9; Pf growth 96h: 9.3µM*

Results for O=C(Cc1ccc(F)cc1)N1CCOCC1 ?
Pf growth 48h: 10%; Cycloheximide cs: 2; NS1 inh: 1%; Sm TGR inh: 11%; Shiga toxin inh: -8; Pf growth 96h: 0%

Results for Cc1c(NC(=O)CCC(=O)N2CCOCC2)c(=O)n(-c2ccccc2)n1C ?
Pf growth 48h: 16%; Cycloheximide cs: -3; NS1 inh: 10%; Sm TGR inh: -13%; Shiga toxin inh: -4; Pf growth 96h: -1%

What do the screens show for `c1ccc(CCc2nc(-c3ccc(-n4cccc4)cc3)no2)cc1`?
Cycloheximide cs: -14; NS1 inh: -5%; Sm TGR inh: 4%; Shiga toxin inh: -15; Pf growth 96h: -89%

How did O=C(Nc1ccc(F)cc1)c1ccc2c(=O)n3c(nc2c1)CCCCC3 do in these assays?
Pf growth 48h: 87%; Cycloheximide cs: 24*; NS1 inh: -2%; Sm TGR inh: 4%; Shiga toxin inh: 52*; Pf growth 96h: 4.7µM*

How did CC(=O)N1CCc2cc(Br)cc(S(=O)(=O)N3CCN(c4cccc(C(F)(F)F)c4)CC3)c21 do in these assays?
Sm TGR inh: 2%

Results for COCC(C)N=C1NN=C(c2cc(C)n(Cc3ccccc3Cl)c2C)CS1 (stereo unspecified) ?
Pf growth 48h: 14%; Cycloheximide cs: 55*; Sm TGR inh: -27%; Shiga toxin inh: 108*; Pf growth 96h: -26%

Results for COc1ccc(NC(=O)CC2C(=O)N(c3cccc(C)c3)C(=O)N2Cc2cccnc2)cc1 (stereo unspecified) ?
Sm TGR inh: -3%

Results for CN(C(=O)COC(=O)c1ccc(Cl)c(S(=O)(=O)N2CCCCC2)c1)C1(C#N)CCCCC1 ?
Pf growth 48h: inconclusive; Sm TGR inh: -9%; Pf growth 96h: inconclusive

What do the screens show for `O=C(NC1=NCCS1)c1cc(-c2ccc(F)cc2)nc2ccccc12`?
Pf growth 48h: 48%; Cycloheximide cs: 17*; NS1 inh: -6%; Sm TGR inh: 3%; Shiga toxin inh: 10; Pf growth 96h: 30%

Results for CCOP(=O)(C#CC(C)(C)C)C(C)(O)c1ccccc1 (stereo unspecified) ?
Pf growth 48h: 21%; Cycloheximide cs: -3; NS1 inh: -1%; Sm TGR inh: 1%; Shiga toxin inh: -9; Pf growth 96h: 9%

Results for CCOC(=O)CNC(=O)C1Cc2ccccc2CN1S(=O)(=O)c1cccs1 (stereo unspecified) ?
Pf growth 48h: 19%; Cycloheximide cs: -3; NS1 inh: -5%; Sm TGR inh: 11%; Shiga toxin inh: 16; Pf growth 96h: 1%

What do the screens show for `C=CCSc1nnc2c(n1)OC=Nc1ccc(Br)cc1-2`?
Pf growth 48h: -16%; Cycloheximide cs: 7; NS1 inh: -27%; Sm TGR inh: 7.9µM*; Shiga toxin inh: 9; Pf growth 96h: inconclusive

What do the screens show for `CCCCC(=O)NNC(=S)NC(=O)c1ccc(C)cc1`?
Pf growth 48h: inconclusive; Cycloheximide cs: 22; NS1 inh: -72%; Shiga toxin inh: 49*; Pf growth 96h: inconclusive

How did O=[N+]([O-])c1ccccc1 do in these assays?
Pf growth 48h: -7%; Pf growth 96h: -6%

What do the screens show for `Cc1ccc2nc(CCl)[n+]([O-])c(-c3ccccc3)c2c1`?
Pf growth 48h: 14%; Cycloheximide cs: 2; NS1 inh: 0%; Sm TGR inh: 4.5µM*; Shiga toxin inh: -1; Pf growth 96h: inconclusive

What do the screens show for `C=C(C)CSc1nnc(-c2cccc(Cl)c2)n1N`?
Pf growth 48h: 69%; Cycloheximide cs: 42*; NS1 inh: -10%; Sm TGR inh: 0%; Shiga toxin inh: 111*; Pf growth 96h: 38%

What do the screens show for `C=C(C)c1cccc(C(C)(C)NC(=O)N2CCOCC2)c1`?
Pf growth 48h: -5%; Cycloheximide cs: -3; NS1 inh: -10%; Sm TGR inh: inconclusive; Shiga toxin inh: -3

What do the screens show for `COC(=O)CN1C(=O)COc2ccc(S(=O)(=O)N3CCOCC3)cc21`?
Pf growth 48h: -14%; Cycloheximide cs: 14; NS1 inh: 9%; Sm TGR inh: 2%; Shiga toxin inh: -3; Pf growth 96h: 9.3µM*

How did Cc1ccc(C(=O)N2CCC(N3CCC(C(=O)N4CCOCC4)CC3)CC2)cc1C do in these assays?
Pf growth 48h: inconclusive; Cycloheximide cs: -1; NS1 inh: 23%; Sm TGR inh: 6%; Shiga toxin inh: -5; Pf growth 96h: inconclusive

How did Cc1cc(C)nc(/N=C(\N)N(Cc2ccccc2)Cc2ccccc2)n1 do in these assays?
Pf growth 48h: inconclusive; Cycloheximide cs: -5; NS1 inh: -6%; Sm TGR inh: 3%; Shiga toxin inh: -2; Pf growth 96h: 10µM*

Results for O=C(O)Cn1cnc2ccccc2c1=O ?
Cycloheximide cs: -7; NS1 inh: -6%; Sm TGR inh: -6%; Shiga toxin inh: -17; Pf growth 96h: -20%

What do the screens show for `O=C(CN1C(=O)/C(=C/c2ccco2)SC1=S)Nc1ccc(O)c(C(=O)O)c1`?
Pf growth 48h: 11%; Cycloheximide cs: -3; NS1 inh: 8%; Sm TGR inh: 14µM*; Shiga toxin inh: -5; Pf growth 96h: 15µM*

How did CCC(=O)NCCc1nc2cc(NC(=O)COc3ccccc3)ccc2n1C do in these assays?
Pf growth 48h: 87%; Cycloheximide cs: 29*; NS1 inh: 7%; Sm TGR inh: -6%; Shiga toxin inh: 78*; Pf growth 96h: -19%

Results for COc1ccc(OCC(=O)N/N=C2\CCCc3ccccc32)cc1 ?
Pf growth 48h: 30%; Cycloheximide cs: 0; NS1 inh: -8%; Sm TGR inh: -7%; Shiga toxin inh: -21; Pf growth 96h: inconclusive

What do the screens show for `CC1=C(C(=O)Nc2cccnc2)C(c2ccc(C)cc2)n2nc(SCc3ccccc3F)nc2N1` (stereo unspecified)?
Sm TGR inh: -26%

How did CC(=O)c1ccc(N(CC(=O)NCCc2ccccc2)C(=O)c2csnn2)cc1 do in these assays?
Pf growth 48h: inconclusive; Cycloheximide cs: 1; NS1 inh: 20%; Sm TGR inh: -14%; Shiga toxin inh: 20; Pf growth 96h: 9.3µM*

How did COc1ccc(C(c2nnnn2C2CCCC2)N2CCN(c3ccccc3)CC2)cc1 (stereo unspecified) do in these assays?
Pf growth 48h: 9.3µM*; Cycloheximide cs: 3; NS1 inh: -3%; Sm TGR inh: -3%; Shiga toxin inh: 4; Pf growth 96h: inconclusive

What do the screens show for `O=C(CN1CC(=O)Oc2ccccc21)OCC(=O)c1cccc(Br)c1`?
Pf growth 48h: inconclusive; Cycloheximide cs: 18*; NS1 inh: -90%; Sm TGR inh: inconclusive; Shiga toxin inh: 55; Pf growth 96h: inconclusive

How did CC(C)CCn1c(SCC(=O)Nc2ccccc2C(F)(F)F)nc2nccnc2c1=O do in these assays?
Pf growth 48h: inconclusive; Cycloheximide cs: -5; NS1 inh: 2%; Sm TGR inh: 22µM*; Shiga toxin inh: -7; Pf growth 96h: inconclusive
